Screens: PubChem BioAssay, National Center for Advancing Translational Sciences (NCATS)
Compounds with a hit are over-represented: about 8% of the library has one in this group of screens.
LASV entry inh: blocks Lassa virus binding or cell entry; 4.1% of 18,000 active; AID 720533; Lassa virus pseudotyped entry inhibition, cell-based qHTS; Potency, µM (top dose mostly 49.2 µM), for inactives: at the highest dose activity change, negative = inhibition, usual class: inhibitors
MARV entry inh: Marburg virus entry inhibition; Marburg virus pseudotype entry/binding inhibition, cell-based; Potency, µM (top dose mostly 49.2 µM), without a hit: at the highest dose activity change, negative = inhibition, usual class: inhibitors; 6.5% of 18,000 active
An asterisk follows results filed as active; ? = inconclusive; . = no result given; ! = a repeat was not active; [ ] = dose if it differs, or a comment. The call rests on the fitted dose curve; tested in HEK293 cells. On the % scale 0 is the no-effect control and ±100 the full control effect; potency means the concentration at half of the fitted maximal effect.

SMILES | LASV entry inh | MARV entry inh
C[C@H](CO)NS(=O)(=O)c1cc(Cl)ccc1F | 9% | 19%
CC(=O)Nc1ccc(-c2nc3ccc(Cl)cc3[nH]2)cc1 | -5% | 71%
Cc1c(C(=O)NCC(C)C)sc2ncnc(NCC3CCCO3)c12 (stereo not given) | -13% | 16%
CC(CCN1CCCCc2nc(C)c(C)cc21)=NO[C@H](C)CN1CCCc2nc(C)c(C)cc21 | -12%[8.59 µM] | ?
CCC1=C[C@@H]2CN(C1)Cc1c([nH]c3ccccc13)[C@@](C(=O)OC)(c1cc3c(cc1OC)N(C)[C@H]1[C@@](O)(C(=O)OC)[C@H](OC(C)=O)[C@]4(CC)C=CCN5CC[C@]31[C@@H]54)C2 | 13µM*! | 1.4µM*!
C(#CCN1CCCC1)CN1CCCC1 | ? | 8.9µM*
COc1cc(/C=C/C(=O)CC(=O)/C=C/c2ccc(O)c(OC)c2)ccc1O | 32µM*! | ?
C=CCOC(=O)N[C@H](C(C(=O)OC)=C(C)NCc1ccccc1)c1ccc(C)cc1 | . | 47%[8.59 µM]
CCc1cc(Cl)c(OC)c(C(=O)NC[C@@H]2CCCN2CC)c1O | ? | 4.5µM*
CC(C)(c1ccc(OCC2CO2)cc1)c1ccc(OCC2CO2)cc1 (stereo not given) | 8.9µM*! | 7.1µM*!
CN1CCN2c3ccccc3Cc3ccccc3C2C1 (stereo not given) | ? | 35µM*
CCOC(=O)[C@@]1([C@@H](NC(=O)OC)c2cccc(C)c2)CCCC1=O | 9%[8.59 µM] | 26%[8.59 µM]
CCOC(=O)CN1C(=O)CC(C[C@@H](O)C2C[C@@H](C)C[C@H](C)C2=O)CC1=O (stereo not given in full) | -7% | -3%
COC(=O)C1=C(C(=O)OC)[C@@H]2N(CC=C(C)C)c3ccccc3[C@@]23CCC(=O)N(Cc2cccc(C(F)(F)F)c2)C3=N1 | 2%[8.59 µM] | -28%[8.59 µM]
CCN1C(=NCc2ccc3c(c2)OCO3)N[C@@H](c2ccccc2)[C@H](C(=O)OC)[C@H]1C | -11%[8.59 µM] | ?
O=C(c1cccs1)N1C[C@@H](O)[C@@H](n2cc(C3CC3)nn2)C[C@@H]1c1ccc(Cl)cc1 | . | 7%
CO[C@@H]1[C@@H](OC)[C@H](C)[C@@](O)(CC(=O)O)O[C@H]1[C@H](C)[C@H]1O[C@@]2(CC[C@@](C)([C@H]3CC[C@@](C)([C@@H]4O[C@@H]([C@H]5O[C@](C)(O)[C@H](C)C[C@@H]5C)C[C@@H]4OC4C[C@H](OC)[C@@H](OC)[C@H](C)O4)O3)O2)C[C@H](O)[C@H]1C (stereo not given in full) | 1µM* | ?
NC(=O)c1ncn(C2OC(CO)C(O)C2O)c1N (stereo not given) | 15% | 10%
COc1cc(-c2c(OC)cccc2OC)cc2c1OCCN(C(=O)CCn1nc(C)cc1C)C2 | -13% | -4%
CSc1ccccc1C(=O)NCC1Cc2cc(F)cc(-c3cnccn3)c2O1 (stereo not given) | -10% | -5%
CN(C)CCC1(c2ccc(Cl)cc2)Cc2ccccc2C(=O)O1 (stereo not given) | -15% | 35µM*
CO[C@@H]1[C@@H](O[C@@H]2O[C@H](C)[C@@H](O[C@H]3C[C@@](C)(O)[C@@H](OC(=O)CC(C)C)[C@H](C)O3)[C@H](N(C)C)[C@H]2O)[C@@H](CC=O)C[C@@H](C)C(=O)/C=C/C2OC2C[C@@H](C)OC(=O)C[C@H]1OC(C)=O (stereo not given in full) | ? | 13µM*
CCCNC(=O)OC[C@H]1O[C@H](CCON=C2c3cc(OC)ccc3O[C@H](c3cccc(OC)c3)[C@H]2O)C=C[C@H]1Oc1ccc(OC)cc1 | -10%[8.59 µM] | ?
COC(=O)N[C@H](C(C(=O)OC)=C(C)NCc1ccccc1)c1cccc(C)c1 | . | 15%[8.59 µM]
COC(=O)C1=C(C)N(Cc2ccccc2)C(=NCCc2ccc(O)cc2)NC1c1ccc(Br)cc1 (stereo not given) | -24%[8.59 µM] | 2%[8.59 µM]
SMILES | LASV entry inh | MARV entry inh
CCN(CC)C(C)CN1c2ccccc2Sc2ccccc21 (stereo not given) | 14µM* | 1.6µM*
COc1ccc(C=CC2=CC3(C)CC2(C)C(c2ccc(OC)cc2)CC3=O)cc1 (stereo not given) | 9%[8.59 µM] | -13%[8.59 µM]
c1ccc2sc(C3(N4CCCC4)CCCCC3)cc2c1 | 1% | 6.3µM*
C[C@@]12C(=O)OC(=O)[C@@]1(C)C1CCC2O1 | 2µM* | 3.5µM*
CCN1C(=O)[C@@H]2[C@H]3[C@H](O)[C@H](O)CC(=NO[C@H](C)CN4CCCc5nc(C)c(C)cc54)[C@@H]3CC[C@H]2C1=O | 14%[8.59 µM] | 2%[8.59 µM]
COC(=O)C1(C(=O)OC)C/C=C\C/C=C\c2ccccc2[C@@H]1C[N+](=O)[O-] | 5% | 4%
CCN1C(=NCC(C)C)NC(c2cccc(F)c2)C(C(=O)OC)=C1C (stereo not given) | 10%[8.59 µM] | -5%[8.59 µM]
O=C1C2CC=CCC2C(=O)N1SC(Cl)(Cl)Cl (stereo not given) | 10µM* | ?
CNCCC=C1c2ccccc2C=Cc2ccccc21 | ? | 5µM*
CC(C)C[C@H]1COc2c(Cl)cccc2S(=O)(=O)N1C | . | 12%
CCC(C)[C@H]1O[C@]2(C=C[C@@H]1C)C[C@@H]1C[C@@H](C/C=C(\C)[C@@H](O[C@H]3C[C@H](OC)[C@@H](O[C@H]4C[C@H](OC)[C@H](NC(C)=O)[C@H](C)O4)[C@H](C)O3)[C@@H](C)/C=C/C=C3\CO[C@@H]4[C@H](O)C(C)=C[C@@H](C(=O)O1)[C@]34O)O2 (stereo not given in full) | 13µM* | 8.9µM*
O=C(NN=C1C[C@@H](O)[C@H](O)[C@H]2[C@@H]3C(=O)N(C4CCCCC4)C(=O)[C@@H]3CC[C@H]12)OCc1ccccc1 | -10%[8.59 µM] | ?
CC(=O)N1CCC[C@H]1C(=O)NCC1Cc2cc(Cl)cc(-c3ccc4[nH]ccc4c3)c2O1 (stereo not given in full) | -8% | -24%
CC/C(=C(/c1ccccc1)c1ccc(OCCN(C)C)cc1)c1ccccc1 | . | 3.2µM*
COC(=O)C1=C(C(=O)OC)[C@@H]2N(C)c3ccccc3[C@@]23C[C@@H](CO)N(C(=O)NC2CCCC2)C3=N1 | 2%[8.59 µM] | ?
C[C@@H]1N[S+](=O)([O-])c2cccc(Cl)c2O[C@H]1c1ccccc1 | ? | 33%
CC1=C[C@@H](C)O[C@@]2(C1)C(=O)Nc1cccc(Br)c12 | -37%[8.59 µM] | 1%[8.59 µM]
O[C@H](CCCN1CCN(c2ncc(F)cn2)CC1)c1ccc(F)cc1 | 0% | -26%
Cc1cc(C)c(N(Cc2ccccc2)S(=O)(=O)c2ccc(OCCNC(=O)c3cc4ccccc4o3)cc2)c(C(=O)NO)c1 | 13µM* | 5µM*
CC(C)(C)NC[C@@H](O)COc1cccc2[nH]c(C#N)cc12 | -3% | 2%
CCCCCCC(=O)Cc1cc(OC)c(OC)cc1C=C(C(C)=O)C(=O)OC | 17%[8.59 µM] | ?
COc1ccc(COc2cc(-c3cccc(OC)c3)nc3ccc(NC(C)=O)cc23)cc1 | -14% | 11%
CSC[C@H]1CN(Cc2ccccc2)C(=O)[C@H]1CC(=O)Nc1ccc(Br)cc1 | -27% | -22%
